In PubChem BioAssay (NCATS):
Inconclusive results are not listed. Activity calls are given as the source filed them. Calls come from the whole dose curve; as a rule, active = well fitted curve in the direction sought with a large enough effect; inconclusive = small, poorly fitted or top-dose-only effect, or another doubt; inactive = no such curve, though single readings can be large; an effect the other way counts as inactive or inconclusive.

Key:
[1] = biological target: Glutathione peroxidase 1 (Homo sapiens) (UniProt P07203); assay: Primary qHTS Assay for Inhibitors of Recombinant Selenoprotein Glutathione Peroxidase 1 (GPX1) (AID 1845191); note: nearly all actives have a fitted effect of over 65% in size; for activity, negative = inhibition: % is set by controls: 0 for no effect and ±100 for the full control effect
Outline: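 NADPH consumption tracked by fluorescence at 340/450 nm between t=0 and t=15 min, room temperature. Final mix: 10 nM GPX1, 100 nM glutathione reductase, 1 mM GSH, 0.5 mM NADPH, 0.5 mM cumene hydroperoxide, 0.01% BSA; 30 min compound–enzyme preincubation.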

[2] = biological target: Phospholipid hydroperoxide glutathione peroxidase GPX4 (Homo sapiens) (UniProt P36969); assay: Primary qHTS Assay for Inhibitors of Recombinant Selenoprotein Glutathione Peroxidase 4 (GPX4) (AID 1845192); note: nearly all actives have a fitted effect of over 65% in size; for activity change, negative = inhibition: series mostly up to about 50 µM; % is set by controls: 0 for no effect and ±100 for the full control effect
Outline: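 NADPH consumption followed by fluorescence at 340/450 nm, t=0 and after 15 min at room temperature. Reaction started with cumene hydroperoxide (0.5 mM final) after 30 min compound–GPX4 preincubation; final 200 nM GPX4, 100 nM GR, 1 mM GSH, 0.5 mM NADPH.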

[3] = biological target: Luciferin 4-monooxygenase (Photinus pyralis) (UniProt P08659); assay: Primary firefly luciferase (FLuc) qHTS assay for identification of artifact compounds. (AID 1845220); note: nearly all actives have a fitted effect of over 60% in size;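 for activity change, negative = inhibition: series mostly up to about 54 µM; plate controls were DMSO vehicle for no effect and no enzyme for full effect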
Outline: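 Cell-free, 1536-well qHTS. Buffer pH 7.6 with 0.01% Tween-20 and 0.05% BSA; 10 uM D-luciferin, 10 uM ATP; 10 nM P. pyralis luciferase; luminescence after 5 min.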

[4] = Primary fluorescence-based thiol-reactive (MSTI) qHTS assay for identification of artifact compounds. (AID 1845221); note: nearly all actives have a fitted effect of over 65% in size; note: potency is the fitted concentration of half-maximal effect;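 for activity change, negative = thiol reactive: series mostly up to about 54 µM; thiol-reactive compounds lower the probe fluorescence signal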
Outline: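 Curve-fitted percent inhibition (4-parameter Hill) derived from fluorescence, Ex 525/Em 598 nm, scaled with Acetyl-MSTI and MSTI; 1 h incubation at room temperature.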

[5] = system: Nanoluciferase (engineered Oplophorus gracilirostris luciferase); assay: Primary Nanoluciferase (NLuc) qHTS assay for identification of artifact compounds. (AID 1845222);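 note: series mostly up to about 54 µM; 0% = DMSO and -100% = no enzyme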
Outline: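 Compounds are pinned into diluted (1:55) conditioned medium of NLuc-expressing S16 cells and held 15 min at room temperature protected from light. Nano-Glo substrate follows, and luminescence is read 5 min later.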

Phospholipid hydroperoxide glutathione peroxidase GPX4 (Homo sapiens), sequence (P36969 whole entry, looked up): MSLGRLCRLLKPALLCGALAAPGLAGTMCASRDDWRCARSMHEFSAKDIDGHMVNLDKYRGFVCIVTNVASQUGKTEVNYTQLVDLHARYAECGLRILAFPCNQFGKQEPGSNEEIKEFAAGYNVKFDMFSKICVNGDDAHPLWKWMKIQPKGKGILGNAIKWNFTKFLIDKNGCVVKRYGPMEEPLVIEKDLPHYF
Glutathione peroxidase 1 (Homo sapiens), sequence (P07203 whole entry, looked up): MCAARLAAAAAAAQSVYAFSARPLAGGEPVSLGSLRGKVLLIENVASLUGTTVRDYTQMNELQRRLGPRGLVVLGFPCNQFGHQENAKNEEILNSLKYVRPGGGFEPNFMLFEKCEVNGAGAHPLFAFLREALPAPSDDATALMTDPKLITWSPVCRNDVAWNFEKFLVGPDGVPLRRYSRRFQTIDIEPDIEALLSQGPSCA

Cn1ccc(NC(=O)c2cc(Oc3ccc(C(=O)N4CCC4)c(F)c3)c3c(c2)OC(C)(C)C3)n1
inactive: Potency [1] | Potency [2] | Potency [3] | Potency [4] | Potency [5]

CN1CCN(c2ccc(-c3cccc(CN4CCOCC4)c3)cc2NC(=O)c2c[nH]c(=O)cc2C(F)(F)F)CC1
inactive: Potency [1] | Potency [2] | Potency [3] | Potency [4] | Potency [5]

CC(=O)N[C@H]1[C@H](O[C@H]2CC[C@@]3(C)C(CC[C@]4(C)C3CC=C3C5CC(C)(C)CC[C@]5(C(=O)O)C(O)C[C@]34C)C2(C)C)O[C@H](CO[C@@H]2O[C@H](C)[C@H](O)[C@H](O)[C@H]2O[C@@H]2OC[C@@H](O)[C@H](O)[C@H]2O)[C@@H](O)[C@@H]1O (stereo not given in full)
inactive: Potency [1] | Potency [2] | activity change, negative = inhibition [3] -2.09% [at 11.6 µM] | activity change, negative = thiol reactive [4] 111% [at 11.5 µM] | activity, negative = inhibition [5] 3.71% [at 11.6 µM]

CCC/C=C\C=C/CCc1cc(O)c([C@@H]2O[C@H](CO)[C@@H](O)[C@H](O)[C@H]2O)c(O)c1C(=O)OC
inactive: Potency [1] | Potency [2] | Potency [3] | Potency [4] | Potency [5]

C/C=C(\C)C(=O)OC1C[C@@]2(COC(C)=O)O[C@H]2/C=C\[C@@]2(C)O[C@@H]2[C@H]2OC(=O)C(COC(C)=O)=C12 (stereo not given in full)
inactive: Potency [1] | Potency [2] | Potency [3] | Potency [5]
active: Potency [4] 13 µM

Nc1nc(NC2CC2)cc(-c2cccc(Cl)c2Cl)n1
inactive: Potency [1] | Potency [2] | Potency [3] | Potency [4] | Potency [5]

Nc1nc2c(c(N3CC[C@@H](N)C3)n1)CCCc1ccccc1-2
inactive: Potency [1] | Potency [2] | Potency [3] | Potency [4] | Potency [5]

Cc1nc(C#Cc2ccnc(Cl)c2)c(C)n1-c1ccc(F)cc1
inactive: Potency [1] | Potency [2] | Potency [3] | Potency [4] | Potency [5]

COc1ccc(CCc2nc3c(C)c(-c4c(C)noc4C)c(C)cc3n2CCN2CCOCC2)cc1
inactive: Potency [1] | Potency [2] | Potency [3] | Potency [4] | Potency [5]

O=C1c2ccc(Nc3ccc(F)cc3F)cc2CCc2ccc(OCC(O)CO)cc21 (stereo not given)
inactive: Potency [1] | Potency [2] | Potency [3] | Potency [4] | Potency [5]

CC(C)=CCC/C(C)=C/COCC1OC(n2ccc(=O)[nH]c2=O)C(O)C1O (stereo not given)
inactive: Potency [1] | Potency [2] | Potency [3] | Potency [4] | Potency [5]

COc1c(C(C)C)c(O)c(O)c2c1C(OC)[C@H]1OC(=O)[C@@]23CCCC(C)(C)[C@H]13 (stereo not given in full)
inactive: Potency [1] | Potency [2] | Potency [3] | Potency [5]
active: Potency [4] 2.93 µM

CCCc1cc(C)[nH]c(=O)c1CNC(=O)c1cc(-c2ccnc(N3CCN(C)CC3)c2)cc2c1cnn2C(C)C
inactive: Potency [1] | Potency [2] | Potency [3] | Potency [4] | Potency [5]

C[C@@H]1O[C@@H](O[C@H]2[C@H](O[C@H]3CC[C@@]4(C)C(CC[C@]5(C)C4C=C[C@]46OC[C@@]7(CCC(C)(C)C[C@H]74)[C@@H](O[C@@H]4O[C@@H](C)[C@H](O)[C@@H](O)[C@H]4O)C[C@]65C)[C@]3(C)CO)O[C@H](CO)[C@@H](O)[C@@H]2O[C@@H]2O[C@H](CO)[C@@H](O)[C@H](O)[C@H]2O)[C@H](O)[C@H](O)[C@H]1O (stereo not given in full)
inactive: Potency [1] | Potency [2] | outcome [3] inactive [at 11.6 µM] | activity change, negative = thiol reactive [4] 75.2% [at 11.5 µM] | activity, negative = inhibition [5] 3.17% [at 11.6 µM]

C[C@@H](NC(=O)[C@H](O)c1cc(F)cc(F)c1)C(=O)N[C@@H]1C(=O)N(C)c2ccccc2-c2ccccc21
inactive: Potency [1] | Potency [2] | Potency [3] | Potency [4] | Potency [5]

COc1cc(/C=N\NC(=O)c2ccc3c(c2)OCO3)ccc1OCc1ccccc1
inactive: Potency [1] | Potency [2] | Potency [3] | Potency [4] | Potency [5]

CC(=O)O[C@H]1CC(C)(C)CC2[C@]13CO[C@@]21CCC2[C@@]4(C)CC[C@H](O[C@@H]5OC[C@H](O[C@@H]6O[C@H](CO)[C@@H](O)[C@H](O)[C@H]6O[C@@H]6OC[C@@H](O[C@@H]7O[C@H](CO)[C@@H](O)[C@H](O)[C@H]7O)[C@H](O)[C@H]6O)[C@H](O)[C@H]5O[C@@H]5O[C@H](CO)[C@@H](O)[C@H](O)[C@H]5O)[C@@](C)(CO)C4CC[C@@]2(C)[C@]1(C)C[C@H]3O (stereo not given in full)
inactive: activity, negative = inhibition [1] 2.15% [at 9.52 µM] | activity change, negative = inhibition [2] 4.48% [at 9.73 µM] | activity change, negative = inhibition [3] 3.87% [at 11.6 µM] | activity change, negative = thiol reactive [4] 133% [at 11.5 µM] | activity, negative = inhibition [5] 2.8% [at 11.6 µM]

CNCCN1CCC(c2cc(CN(C)C(=O)c3cccc(Oc4ccccc4)c3)ccn2)CC1
inactive: Potency [1] | Potency [2] | Potency [3] | Potency [4] | Potency [5]

O=C(c1ccccc1)c1c(O)cc(O)cc1O[C@@H]1O[C@H](CO)[C@@H](O)[C@H](O)[C@H]1O
active: Potency [4] 13.1 µM
inactive: Potency [1] | Potency [2] | Potency [3] | Potency [5]

CC1(C)CC[C@]23CO[C@@]4(CCC5[C@@]6(C)CC[C@H](O[C@@H]7OC[C@H](O[C@@H]8O[C@H](CO)[C@@H](O)[C@H](O)[C@H]8O[C@@H]8OC[C@@H](O)[C@H](O)[C@H]8O)[C@H](O)[C@H]7O[C@@H]7O[C@H](CO)[C@@H](O)[C@H](O)[C@H]7O)[C@@](C)(CO)C6CC[C@@]5(C)[C@]4(C)C[C@H]2O)[C@@H]3C1 (stereo not given in full)
inactive: Potency [1] | Potency [2] | outcome [3] inactive [at 11.6 µM] | activity change, negative = thiol reactive [4] 317% [at 11.5 µM] | activity, negative = inhibition [5] 3.72% [at 11.6 µM]

COc1cc2c(cc1NS(=O)(=O)c1ccc(Br)cc1C)n(C)c(=O)n2C
inactive: Potency [1] | Potency [2] | Potency [3] | Potency [4] | Potency [5]

COC(=O)C1=COC(O[C@@H]2O[C@H](CO[C@@H]3O[C@H](COC(=O)/C=C\c4ccc(O)cc4)[C@@H](O)[C@H](O)[C@H]3O)[C@@H](O)[C@H](O)[C@H]2O)C2C(CO)=CCC12 (stereo not given in full)
inactive: Potency [1] | Potency [2] | Potency [3] | Potency [4] | Potency [5]

C=C1CC[C@@H](O)[C@]2(C)C[C@H]3OC(=O)C(=C)[C@H]3CC12 (stereo not given in full)
inactive: Potency [1] | Potency [2] | Potency [3] | Potency [4] | Potency [5]

C=C[C@@]1(C)C=C2C(=O)C(O)=C3[C@](C)(C(=O)O)CC[C@@H]4C[C@]34[C@]2(O)C(=O)C1
active: Potency [4] 13.1 µM
inactive: Potency [1] | Potency [2] | Potency [3] | Potency [5]

C=C(C)C(=O)O[C@H]1/C(C=O)=C\CC/C(CO)=C/[C@H]2OC(=O)C(=C)[C@@H]2[C@@H]1OC
inactive: Potency [1] | Potency [2] | Potency [3] | Potency [5]
active: Potency [4] 3.69 µM

Cc1nnc(C[C@@H]2C=C(c3ccc(Cl)cc3)c3ccccc3-n3c(C)nnc32)o1
inactive: Potency [1] | Potency [2] | Potency [3] | Potency [4] | Potency [5]

CCc1cc2c(cc1CC)CC(NCC(O)c1ccc(O)c3[nH]c(=O)ccc13)C2 (stereo not given)
inactive: Potency [1] | Potency [2] | Potency [3] | Potency [4] | Potency [5]

COC1CC/C=C(\C)C(=O)Nc2cc(O)cc(c2)CC(C)CC(OC)C(O)C(C)/C=C(\C)C1OC(N)=O (stereo not given)
inactive: Potency [1] | Potency [2] | Potency [3] | Potency [4] | Potency [5]

C/C(=C/C=C\C=C\Cc1cnco1)[C@@H](O)C(C)(C)C(N)=O
inactive: Potency [1] | Potency [2] | Potency [3] | Potency [4] | Potency [5]

CC1CCC/C=C/C(=O)c2c(O)cc(O)cc2CC(=O)O1 (stereo not given)
inactive: Potency [1] | Potency [2] | Potency [3] | Potency [5]
active: Potency [4] 11.9 µM

CC(=O)O[C@H]1[C@H](O)C[C@@]2(C)C(CC[C@]3(C)C2CC=C2C4CC(C)(C)CC[C@]4(C(=O)O)CC[C@]23C)C1(C)C (stereo not given in full)
inactive: Potency [1] | Potency [2] | Potency [3] | Potency [4] | Potency [5]

COc1cc(C#N)ccc1S(=O)(=O)Nc1ccc2c(c1)cc(C)c(=O)n2C
inactive: Potency [1] | Potency [2] | Potency [3] | Potency [4] | Potency [5]

CN1CCC(c2cn(C)c3ccc(OS(=O)(=O)c4c(F)cccc4F)cc23)CC1
inactive: Potency [1] | Potency [2] | Potency [3] | Potency [4] | Potency [5]

C=C1/C(=C/C=C2\CCC[C@]3(C)[C@@H]([C@H](C)CC[C@@H](O)C(C)(C)O)CC[C@@H]23)C[C@@H](O)C[C@@H]1O
inactive: Potency [1] | Potency [2] | Potency [3] | Potency [4] | Potency [5]

CCC(C)C(=O)OC1C(C)C2(O)C(C=C(CO)CC3(O)C(=O)C(C)=CC32)C2C(C)(C)C12OC(=O)C(C)C (stereo not given)
inactive: Potency [1] | Potency [2] | Potency [3] | Potency [4] | Potency [5]

COC1=CC(=O)C[C@@H](C)[C@@]12Oc1c(Cl)c(OC)cc(OC)c1C2=O
inactive: Potency [1] | Potency [2] | Potency [3] | Potency [4] | Potency [5]

CC1(C)CC[C@]2(C(=O)O[C@@H]3O[C@H](CO)[C@@H](O)[C@H](O)[C@H]3O)CC[C@]3(C)C(=CCC4[C@@]5(C)CC[C@H](O[C@@H]6O[C@H](C(=O)O)[C@H](O)[C@H](O)[C@H]6O)C(C)(C)C5CC[C@]43C)[C@@H]2C1 (stereo not given in full)
inactive: Potency [1] | Potency [2] | Potency [3] | Potency [4] | Potency [5]

CCc1cccc(CC)c1-n1c(C=C(C)C)c(C(=O)N2CCNCC2)cc(-c2nc(-c3ccc(C(F)(F)F)cc3)cs2)c1=O
inactive: Potency [1] | Potency [2] | Potency [3] | Potency [4] | Potency [5]
